Compounds without any hit were thinned out: in the full panel of roughly 83,000, 20% have a hit.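 In brief: 96-well plates, 48 h treatment, single concentration, percent growth endpoint.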 Unmarked numbers belong to inactive results. The source made the active and inactive calls. The calls were made as follows: active = growth percent below 10; inactive = the rest.
Key:
Test in all cases: NCI-60 one-dose screen, 48 h (100 = growth as untreated, 0 = no growth, -100 = all killed)
Settings in all cases: 10 µM unless noted
EKVX NSCLC = tested on: EKVX NSCLC
SN12C renal = tested on: SN12C renal
UO-31 renal = tested on: UO-31 renal
ACHN renal = tested on: ACHN renal
CAKI-1 renal = tested on: CAKI-1 renal
A498 renal = tested on: A498 renal
CCRF-CEM leukemia = tested on: CCRF-CEM leukemia
MOLT-4 leukemia = tested on: MOLT-4 leukemia
TK-10 renal = tested on: TK-10 renal
SR leukemia = tested on: SR leukemia

Row | SMILES | growth (EKVX NSCLC) | growth (SN12C renal) | growth (UO-31 renal) | growth (ACHN renal) | growth (CAKI-1 renal) | growth (A498 renal) | growth (CCRF-CEM leukemia) | growth (MOLT-4 leukemia) | growth (TK-10 renal) | growth (SR leukemia)
1 | O=C(c1ccccc1)N(C(=S)NCCc1ccc(Cl)cc1)c1ccccc1 | 96.3% | 110% | 80% | 108% | 93.2% | 95.3% | 61.3% | 47.6% |  | 
2 | COc1cc2c(cc1OC)C(=O)C(CC1CCN(C(=O)Nc3ccc(C)cc3)CC1)C2 (stereo unspecified) | 90.9% | 92.5% | 60.4% |  | 83.7% | 69.4% | 97.8% | 102% | 116% | 112%
3 | O=C(c1nc2ccccc2[nH]1)C1C(c2ccc(F)cc2)C2CC3CCCCC3N2[C@@]12C(=O)Nc1ccc(Cl)cc12 (stereo partly specified) | 39.5% | 52% | 30.9% |  | 54.8% | 39.8% | 33.3% | 11.4% | 72.9% | 21%
4 | COc1cccc2cc(N(C)c3nc(C)nc4ccsc34)ccc12 | 60.2% | 25.7% | 30.5% |  | 21.5% | -9.74% (active) | 4.65% (active) | 3.39% (active) | 41.8% | 2.36% (active)
5 | CCOC(=O)c1sc(-c2ccc(OS(=O)(=O)c3ccc(Br)s3)c(C=O)c2)nc1C | 85.6% | 4.77% (active) | -0.882% (active) | 7.37% (active) | 3.48% (active) | 65.3% | 8.75% (active) | 9.25% (active) |  | 13.9%
6 | O=C(Nc1ccc(F)cc1F)c1cc(Cl)ccc1O | 34.2% | 2.94% (active) | -0.334% (active) | 4.87% (active) | -14.7% (active) | -34.4% (active) | 15.4% | 8.79% (active) |  | 
7 | CC/C(=C(\CC)c1ccc(OCC[N+](C)(C)C)cc1)c1ccc(OC)cc1 | 95.6% | 51.1% | 98.2% | 98% | 104% | 53% | 60.1% | 65% |  | 69.3%
8 | O=C(COc1cc(O)c2c(=O)cc(-c3ccccc3)oc2c1)Nc1ccccc1C(F)(F)F | 51.4% | 27.7% | 17.1% | 17.8% | 22.3% | 55.9% | 58.6% | 52.1% |  | 
9 | O=c1c2cc(F)ccc2sc2c(NCCCNCCO)nc3ccc(Cl)cc3c12 | 88.8% | 67.4% | 58.5% | 60.8% | 27.8% | 60.7% | 13.7% | 18.7% |  | 
10 | CCN(CCO)CCNc1ccc(C)c2sc3cc(Cl)ccc3c(=O)c12 | 84.4% | 37.8% | 37.5% | 7.81% (active) | 68% | 1.76% (active) | 14.4% | 7.65% (active) |  | -19.4% (active)
11 | C=C[C@@H]1CCC/C=C/[C@@H]2C[C@H](O)C[C@H]2[C@H](O)/C=C/C(=O)O1 | 16.9% | 13.3% | 6.14% (active) |  | 10.4% | -17.9% (active) | 12.6% | -9.66% (active) | 15.5% | -15.1% (active)
12 | CC(C)[C@H](NC(=O)Cn1cc(C(=O)O)nn1)C(=O)O | 93.8% | 95.7% | 88.7% |  | 89.4% | 90.6% | 113% | 96.7% | 115% | 101%
13 | COC(=O)/C(=C\c1c(-c2ccccc2)[nH]c2ccccc12)S(C)(=O)=O | 58% | 59.4% | 41.5% | 56.8% | 46.4% | 29% |  | 25.6% |  | 45.1%
14 | O=C1c2ccccc2C(=O)c2c1ccc1[nH]c(CCl)nc21 | 72.5% |  | 22.7% | 10.7% | 7.26% (active) | 16.3% | -12.5% (active) | -2.42% (active) | 30.9% | 
15 | Cc1cc2c(c(C)c1Cl)C(=O)/C(=C/c1ccco1)O2 | 83.4% |  | 78.3% | 92.2% | 93.7% | 104% | 95.6% | 97.3% | 93.9% | 69.7%
16 | COc1ccc(Cn2cc(Cn3cc(C=C4C(=O)NC(=O)NC4=O)c4ccccc43)nn2)cc1 | 99.4% |  | 56.3% | 91.4% | 70.1% | 22.2% | 85% | 75.3% | 83.7% | 
17 | Nc1ccccc1-c1ccc(-c2ccc(Cl)cc2)c2c1[nH]c1ccccc12 | 70.6% |  | 26.1% | 75.2% | 50% | 72.4% | 37.4% | 25.8% | 84% | 53.6%
18 | CCCCCCCCCCCCCCn1cc(C2=C(c3coc4ccc(OC)cc34)C(=O)NC2=O)c2ccccc21 | 90.9% | 100% | 83.5% | 102% |  |  | 101% | 118% |  | 111%
19 | CNC(=O)c1cc(Oc2ccc(CC(=O)Nc3cc(C(C)(C)C)cn3C)cc2)ccn1 | 75.6% | 68.5% | 87.4% | 66.7% | 56% | 53.9% | 74% | 69.6% |  | 75.5%
20 | O=C1/C(=C/c2cccc(O)c2)COc2ccc(O)cc21 | 93.9% |  | 79.6% |  |  | 117% | 8.33% (active) | 33.3% | 130% | 10.5%
21 | COc1cc([C@@H]2NC(=O)NC(C)=C2C(=O)Nc2nc(-c3ccc(Cl)cc3)cs2)ccc1O | 91.1% | 97.4% | 69% | 98.3% | 83% | 102% | 132% | 100% |  | 106%
22 | O=c1oc2ccc(F)cc2c(=O)n1-c1ccc(Br)cc1F | 7.09% (active) |  | 5.26% (active) | 2.25% (active) | -14.8% (active) | -55.4% (active) | 11.1% | -7.7% (active) | 3.34% (active) | 
23 | CC[C@]1(O)C[C@@H]2CN(CCc3c([nH]c4ccccc34)[C@@](C(=O)OC)(c3cc4c(cc3OC)N(C)[C@H]3[C@@](O)(C(=O)OC)[C@H](OC(=O)CCCBr)[C@]5(CC)C=CCN6CC[C@]43[C@@H]65)C2)C1 | 31% |  | 37.7% | 28.2% | 9.84% (active) | -1.7% (active) | 6.76% (active) | 17.3% | 46.5% | 
24 | Cc1cccc2c(=O)c3c(sc12)c(NCCN)nc1ccccc13 | -0.232% (active) | -75.8% (active) | -77.1% (active) | -97.6% (active) | -58.4% (active) |  | -34.5% (active) | -59% (active) |  | -28.3% (active)
25 | CN1C(=O)N(C)C2(c3ccccc3)OC(=S)NC12c1ccccc1 (stereo unspecified) | 90.8% |  | 89% | 95.7% | 84.7% | 105% | 114% | 103% | 102% | 105%
26 | CCCCOCc1cc(CN2CCN(C)CC2)c(O)c2ncccc12 | 38.4% | 62% | 21.3% | 27.9% | 19.5% | 70.1% | 31.8% | 60.6% |  | 35.9%
27 | COC(=O)/C(CCC=C(C)C)=C1\[C@@H](OC(C)=O)C[C@@]2(C)[C@H]1C[C@@H](O)[C@H]1[C@@]3(C)CC[C@H](NC(=O)c4cnccn4)[C@@H](C)[C@@H]3CC[C@@]12C | 94.1% |  | 85.6% | 101% | 92% | 108% | 103% | 83.9% |  | 93.5%
28 | COc1cccc(C(=O)Cn2cc(/C=C(\C#N)S(=O)(=O)c3ccccc3)c3ccccc32)c1 | 114% |  | 70.4% | 111% | 118% | -75.9% (active) |  | 103% | 106% | 99.4%

Source: PubChem BioAssay (NCI)
